PubChem BioAssay (NCATS)
The source made the active and inactive calls. The call rests on the fitted dose curve; in most records, active means well fitted activation curve with a large enough effect; inconclusive means small, poorly fitted or top-dose-only effect; inactive means no such curve, though single readings can be large or run the other way.

What follows are molecules tested against Parathyroid hormone/parathyroid hormone-related peptide receptor (Homo sapiens) (UniProt Q03431) (assay: qHTS for PTHR1 Agonists: Optimization Screen against the NCGC LOPAC library (AID 1347079; further: 0% is about no effect)). Details: HEK293 GP2 PTHR1 GloSensor cAMP luminescence, 1 h; series mostly up to 57.1 µM; activation: at the top concentration.
Chain of Parathyroid hormone/parathyroid hormone-related peptide receptor (Homo sapiens) (Q03431 whole entry, looked up): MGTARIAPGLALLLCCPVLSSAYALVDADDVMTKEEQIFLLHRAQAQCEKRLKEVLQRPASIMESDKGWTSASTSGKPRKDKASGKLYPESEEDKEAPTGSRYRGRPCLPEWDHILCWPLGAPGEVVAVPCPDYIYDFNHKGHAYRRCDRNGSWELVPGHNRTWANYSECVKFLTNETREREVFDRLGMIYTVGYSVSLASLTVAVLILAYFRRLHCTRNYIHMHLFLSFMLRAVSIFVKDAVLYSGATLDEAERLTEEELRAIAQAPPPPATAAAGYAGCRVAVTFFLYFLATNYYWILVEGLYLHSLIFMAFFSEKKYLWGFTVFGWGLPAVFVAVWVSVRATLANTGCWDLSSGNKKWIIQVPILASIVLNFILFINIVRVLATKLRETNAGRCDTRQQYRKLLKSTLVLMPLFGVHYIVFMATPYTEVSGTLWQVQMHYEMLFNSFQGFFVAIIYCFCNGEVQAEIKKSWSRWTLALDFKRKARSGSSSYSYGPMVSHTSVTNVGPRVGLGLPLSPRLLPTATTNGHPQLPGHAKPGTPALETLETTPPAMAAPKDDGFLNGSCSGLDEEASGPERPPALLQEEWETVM
Description: The goal of the proposed studies is to discover new compounds that act as potent agonists on the parathyroid hormone receptor type-1 (PTHR1). The PTHR1 plays critical roles in maintaining blood calcium and phosphate levels, as well as in controlling bone remodeling. PTHR1 agonists could thus be useful for treating diseases such as hypoparathyroidism and osteoporosis. In the former disease, an agonist drug would help maintain normal blood calcium and phosphate levels under conditions of parathyroid hormone deficiency. In the latter disease, an agonist drug would stimulate new bone formation and thus reduce the risk of fracture, under conditions of bone fragility, as occurs in aging. We performed an optimization assay of the quantitative high-throughput screening (qHTS) for the parathyroid hormone receptor type-1 (PTHR1) against the NCGC LOPAC library collection of […] compounds using a unique HEK-293-derived cell line (GP2) that expresses the PTHR1 and a GloSensor cAMP reporter construct. Increase in signal (activation / agonist) is the desired outcome for compounds of interest. NIH Chemical Genomics Center [NCGC] NIH Molecular Libraries Probe Production Centers Network [MLPCN] MLPCN Grant: P01 DK011794 Assay Submitter (PI): Thomas Gardella PhD, Massachusetts General Hospital
Reagents / Controls: M-PTH (1-15) peptide hormone fragments was provided by the assay provider and was used as a control. Column 1 was treated with M-PTH titration (1:2 dilution) beginning with a final concentration of 10uM. Column 2 was treated with M-PTH final concentration of 10uM. Columns 3 and 4 were treated with DMSO only to assess background and noise signal. Assay Steps: Four microLiter of cells suspension was dispensed in a 1536-well assay plate at a final density of 3000 cells/well. The plates were incubated overnight, after which 4uL of 0.5mM of BloTium Luciferin plus 0.5mM IBMX was added. Next, the plate was incubated at 37C for 1hr before 23nL of compound (at various final concentrations from 40uM to 0.32uM) and control were added using a 1536-well array Kalypsys pin-tool. The treated plates were again incubated at 37C for another hour. Luminescence signal was obtained using the PerkinElmer ViewLux plate reader after 15min or room temperature incubation.

SMILES | activation | Potency
CCCCCCCCCCCCCCCC(=O)NCCO | -20% (inactive) | 
CCN(CC)CCOC(=O)C1(C2CCCCC2)CCCCC1 | -6.15% (inactive) | 
CN(C)CCCN1c2ccccc2Sc2ccc(Cl)cc21 | 4.75% (inactive) | 
CC(C(O)c1ccc(O)cc1)N1CCC(Cc2ccccc2)CC1 (stereo not given) | 18.1% (inactive) | 
C#CCN(C)Cc1ccccc1 | -11.4% (inactive) | 
CC1=C(CC(=O)O)c2cc(F)ccc2/C1=C\c1ccc(S(C)=O)cc1 (stereo not given) | 32.9% (inactive) | 
CCN(CC)CCNC(=O)c1cc(Cl)c(N)cc1OC | -35.8% (inactive) | 
Cc1cc(N)c2ccccc2[n+]1CCCCCCCCCC[n+]1c(C)cc(N)c2ccccc21 | -14% (inactive) | 
CN1CCN(C2Cc3ccccc3Sc3ccc(Cl)cc32)CC1 (stereo not given) | 17.4% (inactive) | 
Nc1cc(=O)[nH]c(N)n1 | 31.4% (inactive) | 
CC(=O)OCC(=O)[C@@]1(O)CC[C@H]2[C@@H]3CCC4=CC(=O)CC[C@]4(C)[C@H]3C(=O)C[C@@]21C | -20.5% (inactive) | 
NC1CCN(c2cccc(Cl)n2)CC1 | -24.7% (inactive) | 
CNCCC(Oc1ccc(C(F)(F)F)cc1)c1ccccc1 (stereo not given) | 44.5% (inactive) | 
CN(C)CCCN1c2ccccc2CCc2ccccc21 | -34.9% (inactive) | 
CC[C@H]1CN2CCc3cc(OC)c(OC)cc3[C@@H]2C[C@@H]1C[C@H]1NCCc2cc(OC)c(OC)cc21 | 31.3% (inactive) | 
CSc1ccc2c(c1)N(CCC1CCCCN1C)c1ccccc1S2 (stereo not given) | -45.9% (inactive) | 
CNC(=O)Oc1ccc2c(c1)[C@]1(C)CCN(C)[C@@H]1N2C | 26.4% (inactive) | 
C[C@](N)(Cc1ccc(O)cc1)C(=O)O | 22.2% (inactive) | 
CC(CN(C)C)CN1c2ccccc2CCc2ccccc21 (stereo not given) | -17.3% (inactive) | 
CSc1ccc2c(c1)C(N1CCN(C)CC1)Cc1ccccc1S2 (stereo not given) | 42.6% (inactive) | 

SMILES | activation | Potency
CN(C)CCOC(C)(c1ccccc1)c1ccccn1 (stereo not given) | 14.3% (inactive) | 
O=C1N=C(O)CN1/N=C/c1ccc(-c2ccc([N+](=O)[O-])cc2)o1 | 42.3% (inactive) | 
C[C@]12C[C@H](O)[C@H]3[C@@H](CCC4=CC(=O)CC[C@@]43C)[C@@H]1CC[C@@H]2C(=O)CO | 6.67% (inactive) | 
CC(C)C(=O)c1c(C(C)C)nn2ccccc12 | 0.349% (inactive) | 
C[C@]12CC[C@@H]3c4ccc(O)cc4CC[C@H]3[C@@H]1CCC2=O | -27.1% (inactive) | 
OCc1cc(C(O)CNCCCCCCOCCCCc2ccccc2)ccc1O (stereo not given) | 42.7% (inactive) | 
CC1=C(/C=C/C(C)=C/C=C/C(C)=C/C(=O)O)C(C)(C)CCC1 | -4.4% (inactive) | 
CN(C)CCC=C1c2ccccc2CCc2ccccc21 | -23% (inactive) | 
CCCn1cnc2c1c(=O)n(CCCCC(C)=O)c(=O)n2C | -26.1% (inactive) | 
CC(CN1c2ccccc2Sc2ccccc21)N(C)C (stereo not given) | -2.35% (inactive) | 
CC1=C(CC(=O)O)c2cc(F)ccc2/C1=C\c1ccc(S(C)(=O)=O)cc1 | 39.3% (inactive) | 
CC(C)(C)[C@]1(O)CCN2C[C@H]3c4ccccc4CCc4cccc(c43)[C@@H]2C1 |  | inactive
COc1ccc(Cl)cc1C(=O)NCCc1ccc(S(=O)(=O)NC(=O)NC2CCCCC2)cc1 | 13.9% (inactive) | 
Nc1ncnc2c1ncn2[C@@H]1O[C@H](CO)[C@@H](O)[C@H]1O | -42.2% (inactive) | 
CN(C)CC[C@@H](c1ccc(Cl)cc1)c1ccccn1 | -12.1% (inactive) | 
CCN(CC)C(C)CN1c2ccccc2Sc2ccccc21 (stereo not given) | 27.6% (inactive) | 
COCCOC(=O)C1=C(C)NC(C)=C(C(=O)OC/C=C/c2ccccc2)C1c1cccc([N+](=O)[O-])c1 (stereo not given) | -6.15% (inactive) | 
N=c1c[n+](N2CCOCC2)[n-]o1 | -21.5% (inactive) | 
CC(C)(C)c1onc(OCP(=O)(O)O)c1CC(N)C(=O)O (stereo not given) |  | inactive
CNCC(O)c1ccc(O)c(O)c1 (stereo not given) | 4.23% (inactive) | 
